Bioassay records (PubChem)
This excerpt belongs to a sample that is enriched for hits.
C diff HTS: C. difficile growth inhibitors, primary screen, HTS. Clostridium difficile clinical isolate growth, OD600, 24 h; stronger effect = lower value. growth activity, negative = inhibition, % at 16 µg/mL (by protocol). actives 0.25% (n = 86,000). AID 1259249, 2017;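 active means mean growth activity at or below -80% and every replicate also at or below -80%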;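 further: 0% = DMSO wells and -100% = levofloxacin 16 µg/mL wells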
The depositor's hits bear a star; ! = a repeat was not active.

Screening C(=C\c1ccc(C2[C@@H]3CN(Cc4ccccn4)C[C@H]2N3)cc1)/c1ccccc1 (stereo partly drawn) returned C diff HTS -12.2.
`CN1c2ccc(Br)cc2[C@@H]2[C@@H](CCN2C(=O)Nc2ccc(F)cc2)[C@@H]1CO` gave C diff HTS 15.3.
Screening COc1ccc2c3c([nH]c2c1)[C@H](CO)N(C(=O)Nc1ccc(F)cc1)CC31CN(S(=O)(=O)c2ccccc2)C1 returned C diff HTS -1.9.
For O=C(C1CCCC1)N1C[C@@H]2N[C@H](C1)C2c1ccc(/C=C/c2ccccc2)cc1 (stereo partly drawn) the results were C diff HTS 4.5.
N#Cc1cccc(-c2ccc(C3[C@H]4CNC[C@@H]3N4Cc3cccc(F)c3)cc2)c1 (stereo partly drawn) was read as C diff HTS -5.6.
Screening C[C@H](CO)N1C[C@H](C)[C@@H](CN(C)Cc2ccc(Cl)c(Cl)c2)OCCCC[C@H](C)Oc2ccc(N(C)C)cc2C1=O returned C diff HTS 14.7.
`CO[C@H]1CC[C@@H]2CCN(C)C(=O)C[C@H](c3ccccc3)CN(C)C(=O)c3cccc(C#N)c3OC[C@@H]1O2` gave C diff HTS -1.4.
`CNC[C@H]1Oc2c(NC(=O)Nc3ccc4c(c3)OCO4)cccc2C(=O)N([C@@H](C)CO)C[C@@H]1C` gave C diff HTS 0.1.
For CCC(=O)N(C)C[C@@H]1Oc2ncc(/C=C/c3ccccc3)cc2C(=O)N([C@H](C)CO)C[C@H]1C the results were C diff HTS -1.1.
CCNC(=O)C[C@@H]1CC[C@@H]2[C@H](COC[C@H](O)CN2C(=O)Nc2cccc(OC)c2)O1 was read as C diff HTS 2.4.
For C(=C\c1ccc(C2[C@@H]3CN(Cc4nccs4)C[C@H]2N3)cc1)/c1ccccc1 (stereo partly drawn) the results were C diff HTS 46.9.
For COc1ccc(NC(=O)N2CC[C@@H]3[C@H]2c2cc(-c4ccc(F)cc4)ccc2N(C)[C@H]3CO)cc1 the results were C diff HTS 46.1.
CN1c2ccc(Br)cc2[C@@H]2[C@@H](CCN2C(=O)Nc2ccc(F)cc2)[C@H]1CO was read as C diff HTS -98.3*.
C[C@@H](NC(=O)C[C@H]1C=C[C@H](NC(=O)Cc2ccccn2)[C@H](CO)O1)c1ccccc1 was read as C diff HTS -2.4.
`COc1ccccc1CN1C[C@@H]2N[C@H](C1)C2c1ccc(-c2ccccc2)cc1` (stereo partly drawn) gave C diff HTS 31.5.
For C[C@H](CO)N1C[C@H](C)[C@H](CN(C)C(=O)C2CCC2)Oc2ncc(-c3cccnc3)cc2C1=O the results were C diff HTS -1.7.
For c1cc(-c2ccc(C3[C@@H]4CN(Cc5nccs5)C[C@H]3N4)cc2)ccn1 (stereo partly drawn) the results were C diff HTS 4.9.
Screening COc1ccc2c3c([nH]c2c1)[C@@H](CO)N(C(=O)Nc1ccc(F)cc1)CC31CN(S(=O)(=O)c2cccs2)C1 returned C diff HTS -94.7*.
`COc1ccc(-c2ccc3c(c2)[C@H]2[C@H](CCN2C(=O)c2ccccc2F)[C@H](CO)N3C)cc1` gave C diff HTS -11.8.
Screening Fc1cccc(CN2[C@@H]3CNC[C@H]2C3c2ccc(-c3ccccc3)cc2)c1 (stereo partly drawn) returned C diff HTS 39.6.
O=C(C[C@@H]1CC[C@H]2[C@@H](COC[C@H](O)CN2C(=O)Nc2ccc(C(F)(F)F)cc2)O1)NC1Cc2ccccc2C1 was read as C diff HTS -8.1.
`COc1cc(CN2CC3(CN(S(=O)(=O)c4cccs4)C3)c3c(n(C)c4cc(OC)ccc34)[C@@H]2CO)cc(OC)c1` gave C diff HTS -87.4*.
COc1cccc(C#Cc2ccc3c(c2)[C@@H]2[C@@H](CCN2C(=O)c2ccccc2F)[C@@H](CO)N3C)c1 was read as C diff HTS -97.5*.
Screening CC(C)NC(=O)N(C)C[C@@H]1Oc2c(NC(=O)Nc3cccc4ccccc34)cccc2C(=O)N([C@H](C)CO)C[C@H]1C returned C diff HTS -0.9.
CC(C)C#Cc1cnc2c(c1)C(=O)N([C@@H](C)CO)C[C@H](C)[C@H](CN(C)C(=O)Nc1cc(F)ccc1F)O2 was read as C diff HTS -7.0.
C[C@H]1CN([C@@H](C)CO)C(=O)c2cc(NC(=O)NC3CCCCC3)ccc2O[C@@H]1CN(C)C(=O)NC1CCCCC1 was read as C diff HTS -2.8.
Screening COc1cccc(-c2ccc3c(c2)[C@H]2[C@H](CCN2C(=O)c2ccccc2F)[C@H](CO)N3C)c1 returned C diff HTS -0.1.
`CCNC(=O)C[C@H]1CC[C@H]2[C@@H](COC[C@@H](O)CN2C(=O)Nc2ccc(C(F)(F)F)cc2)O1` gave C diff HTS -101.6*!.
CN1c2ccc(Br)cc2[C@H]2[C@H](CCN2C(=O)Nc2cccc(F)c2)[C@H]1CO was read as C diff HTS 30.8.
`CCC(=O)NC[C@@H]1[C@H](c2ccc(-c3cccc(F)c3)cc2)[C@H](CO)N1C(=O)CC` gave C diff HTS -9.5.
Fc1cccc(CN2C[C@@H]3N[C@H](C2)C3c2ccc(/C=C/c3ccccc3)cc2)c1 (stereo partly drawn) was read as C diff HTS -99.8*!.
`Fc1ccc(CN2[C@@H]3CNC[C@H]2C3c2ccc(-c3ccccc3)cc2)cc1` (stereo partly drawn) gave C diff HTS 13.1.
`CC(C)NC(=O)Nc1ccc2c(c1)C(=O)N([C@@H](C)CO)C[C@@H](C)[C@@H](CN(C)Cc1ccc3c(c1)OCO3)OCCCC[C@H](C)O2` gave C diff HTS 11.0.
Screening O=C(C[C@@H]1CC[C@H]2[C@@H](COC[C@@H](O)CN2C(=O)Nc2ccc(C(F)(F)F)cc2)O1)NCCc1ccncc1 returned C diff HTS -14.9.
Screening Fc1cccc(CN2[C@@H]3CNC[C@H]2C3c2ccc(-c3cccc(F)c3)cc2)c1 (stereo partly drawn) returned C diff HTS -98.9*!.
`CCNC(=O)C[C@H]1CC[C@@H]2[C@H](COC[C@H](O)CN2C(=O)Nc2ccc(C(F)(F)F)cc2)O1` gave C diff HTS -88.4*.
For COc1ccccc1CN1C[C@@H]2N[C@H](C1)C2c1ccc(/C=C/c2ccccc2)cc1 (stereo partly drawn) the results were C diff HTS -90.2*.
`O=C(C[C@H]1CC[C@H]2[C@@H](COC[C@H](O)CN2C(=O)Nc2ccc(C(F)(F)F)cc2)O1)NCCc1ccncc1` gave C diff HTS -17.7.
For COc1ccccc1-c1cn(CC[C@H]2CC[C@H](NC(=O)c3ccccc3F)[C@@H](CO)O2)nn1 the results were C diff HTS 4.1.
CN1C[C@@H](O)COC[C@H]2O[C@H](CC(=O)NC3CCCC3)CC[C@@H]21 was read as C diff HTS 1.2.
`Fc1ccc(-c2ccc(C3[C@@H]4CN(Cc5ccccc5)C[C@H]3N4)cc2)cc1` (stereo partly drawn) gave C diff HTS -94.1*!.
For COc1ccc(NC(=O)N2CC[C@H]3[C@@H]2c2cc(Br)ccc2N(C)[C@H]3CO)cc1 the results were C diff HTS -98.5*.
`CNC[C@@H]1Oc2c(NC(=O)c3ccncc3)cccc2C(=O)N([C@@H](C)CO)C[C@@H]1C` gave C diff HTS 0.4.
`COc1ccc(NC(=O)N2CC[C@@H]3[C@H]2c2cc(Br)ccc2N(C)[C@H]3CO)cc1` gave C diff HTS 6.9.
